“And” between values parts separate entries of the source, which are not always exact repeats. Equal entries are not always repeated. ± gives the uncertainty stated by the source.
system: U87; assay: cell viability relative to vehicle control; higher = less growth inhibition (less active); settings: 10 µM; 72 h
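Note: viable cell number estimated from Alamar Blue fluorescence read at 560/90, part of a single-dose primary screen of an FDA-approved drug library.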

Row | Structure (SMILES) | cell viability
1 | NC1=NC(=O)C(c2ccccc2)O1 (stereo not given) [Pemoline] | 102.8 ± 0.87%
2 | CC(C)CC(N(C)C)C1(c2ccc(Cl)cc2)CCC1 (stereo not given) | 108 ± 1.9%
3 | Cc1ncc2n1-c1ccc(Cl)cc1C(c1ccccc1F)=NC2 | 102.2 ± 0.87%
4 | OC1CCCCC1N1CCC(c2ccccc2)CC1 (stereo not given) | 95 ± 2.2%
5 | COC(=O)N1CCN(C(=O)Cc2ccc(Cl)c(Cl)c2)C(CN2CCCC2)C1 (stereo not given) | 105 ± 2.6%
6 | C=C1C[C@@H]2[C@H](CC[C@]3(C)C(=O)CC[C@@H]23)[C@@]2(C)C=CC(=O)C=C12 | 107 ± 2.5%
7 | c1ccc2c(c1)Nc1ccccc1S2 | 110.5 ± 0.17%
8 | C#CCN(C)[C@H](C)Cc1ccccc1 [Selegiline] | 103 ± 1.2%
9 | C[C@]12Cc3c[nH]nc3C[C@@H]1CC[C@@H]1[C@@H]2CC[C@@]2(C)[C@H]1CC[C@]2(C)O [Stanozolol] | 107 ± 2.4%
10 | C[N+]1(C)CCN(c2ccccc2)CC1 | 96.62 ± 0.74%
11 | C[C@]12CC[C@H](O)CC1=CC[C@@H]1[C@@H]2CC[C@]2(C)C(=O)CC[C@@H]12 | 116 ± 9.3%
12 | C[N+]1(CCC(C(N)=O)(c2ccccc2)c2ccccc2)CCCCC1 | 102 ± 1.4%
13 | Oc1ccc2c3c1O[C@H]1c4[nH]c5ccccc5c4C[C@@]4(O)[C@@H](C2)N(CC2CC2)CC[C@]314 [Naltrindole] | 105 ± 3%
14 | CN1C(=O)COc2c(C(=O)NC3CN4CCC3CC4)cc(Cl)cc21 (stereo not given) [Azasetron] | 103 ± 1.1%
15 | O=C1CN=C(c2ccccc2)c2cc([N+](=O)[O-])ccc2N1 [Nitrazepam] | 103.3 ± 0.55%
16 | CCN(CC)CCOC(=O)C(O)(c1ccccc1)c1ccccc1 | 101 ± 3.5%
17 | CC[C@@H](C(N)=O)N1CCCC1=O | 110 ± 12%
18 | COc1cc(N)c(Cl)cc1C(=O)NC1CN2CCC1CC2 (stereo not given) [Zacopride] | 101.7 ± 0.79%

Row | Structure (SMILES) | cell viability
19 | CC(NC(C)(C)C)C(=O)c1cccc(Cl)c1 (stereo not given) | 105% and 107%
20 | COc1ccc(C(CN(C)C)C2(O)CCCCC2)cc1 (stereo not given) | 103 ± 1.8%
21 | Oc1ccc2c3c1O[C@H]1[C@@H](O)CC[C@@]4(O)[C@@H](C2)N(CC2CCC2)CC[C@]314 [Nalbuphine] | 99.2 ± 7.3%
22 | CCCCCCCCCOc1ccc2[nH]cc(CCN)c2c1 [5-Nonyloxytryptamine] | 37.1 ± 1.2%
23 | C[C@H]1CCC[C@H](O)CCCCCc2cc(O)cc(O)c2C(=O)O1 | 107 ± 2.7%
24 | FC(F)(F)c1cccc(N2CCNCC2)c1 | 109 ± 1.2%
25 | CC[C@@H]1C=CC=CC[C@H](C)[C@@H](O)[C@@H](C)C(=O)[C@H](C)[C@@H](O)[C@H](C)C(=O)[C@H](C)[C@@H](O)[C@H](C)C=CC(=O)O[C@H]2[C@@H](C)[C@@H](CC1)O[C@@]1(CC[C@@H](C)[C@@H](C[C@H](C)O)O1)[C@@H]2C | 109 ± 11%
26 | CC(C)CC(N(C)C)C1(c2ccc(Cl)cc2)CCC1 (stereo not given) [Sibutramine] | 111.8 ± 0.39%
27 | C=C(C)CN1CC[C@]23c4c5ccc(O)c4O[C@H]2c2[nH]c4ccccc4c2C[C@@]3(O)C1C5 | 101 ± 1.4%
28 | CNC(=O)Oc1ccc2c(c1)[C@]1(C)CCN(C)[C@@H]1N2C [Physostigmine] | 93 ± 1.4%
29 | c1ccc2c3c([nH]c2c1)CNCC3 | 104 ± 1.1%
30 | Oc1cc2c(cc1O)[C@H]1c3ccccc3CN[C@@H]1CC2 | 109 ± 1.4%
31 | O=c1c2ccccc2[se]n1-c1ccccc1 | 107 ± 1.6%
32 | N=C(NCc1ccc(Cl)cc1)SCCCc1c[nH]cn1 [Clobenpropit] | 102 ± 1.4%
33 | COc1ccc(CCN)cc1OC [Homoveratrylamine] | 104 ± 1.1%
34 | CC(O)(CS(=O)(=O)c1ccc(F)cc1)C(=O)Nc1ccc(C#N)c(C(F)(F)F)c1 (stereo not given) | 103 ± 1.5%
35 | CC[C@]1(O)CC[C@H]2[C@@H]3CCC4=CCCC[C@@H]4[C@H]3CC[C@@]21C [Ethylestrenol] | 101.7 ± 0.91%
